High-throughput results deposited in PubChem BioAssay by National Center for Advancing Translational Sciences (NCATS).
A selection: hits, their analogues and other compounds. The true share with any hit is near 19%.
IL-1B inflam inh: qHTS for Inhibitors of Inflammasome Signaling: IL-1-beta AlphaLISA Primary Screen | THP-1 LPS/ATP IL-1B secretion, AlphaLISA, 16 h; hits give low values | activity change, % at 57.5 µM | 360,000 tested, 4.7% active | AID 743279, 2014; in the data active = activity change below about -50%; inconclusive = mostly about -30% to -49%
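THP-1 cells pretreated 1 hr with compounds (up to 57.5 uM final), then stimulated with LPS (250 ng/mL final) plus ATP (1.25 mM final); secreted IL-1B measured by AlphaLISA after 16 hr, decreased signal indicating inhibition.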
HT1080 IDH1KD tx: qHTS for induction of synthetic lethality in tumor cells producing 2HG: qHTS for the HT-1080-IDH1KD cell line; HT-1080 IDH1 knockdown viability, ATP luminescence, 48 h; Potency, µM (titrated, usually from 46.1 µM), usual class: cytotoxic; 360,000 tested, 2% active
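Viability of IDH1-knockdown HT-1080 fibrosarcoma cells was assessed by CellTiter-Glo after 48 h at 37 °C with titrated compound; concentration-effect curves were classified by fit quality and response size.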
HT1080NT lethal: qHTS for induction of synthetic lethality in tumor cells producing 2HG: qHTS for the HT-1080-NT fibrosarcoma cell line; AID 686970, 2013; 360,000 tested, 1.6% active; Potency, µM (highest dose often 46.1 µM), hits mostly cytotoxic; HT-1080-NT fibrosarcoma viability, CellTiter-Glo ATP luminescence, 48 h;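 note: NT is the 2HG producing partner of a matched IDH1 knockdown line; nearly all actives have a fitted effect of over 55% in size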
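HT-1080-NT; 750 cells/well; 5% FBS RPMI; 48 h compound, 37 degrees C; CellTiter-Glo luminescence; curve fitting and curve-class assignment.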
DT40 TDP1 CPT: qHTS for Inhibitors of human tyrosyl-DNA phosphodiesterase 1 (TDP1): qHTS in cells in presence of CPT. Potency, µM (doses to about 46.2 µM), hits mostly inhibitors. chicken DT40 Tdp1-/-;hTDP1 cells + 20 nM CPT, ATP luminescence, 48 h. 420,000 tested, 12% active. AID 686979, 2013; note: nearly all actives have a fitted effect of over 55% in size
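Chicken DT40 Tdp1-/- cells stably complemented with human TDP1 were seeded at 400 cells/well in medium containing 20 nM camptothecin, exposed to pin-transferred compounds, and grown at 37 °C for at least 48 hr. Viability was read as ATP luminescence.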
DT40 TDP1 no CPT: qHTS for Inhibitors of human tyrosyl-DNA phosphodiesterase 1 (TDP1): qHTS in cells in absence of CPT; DT40 Tdp1-/- hTDP1 cells, no CPT, ATP luminescence, 48 h; Potency, µM (series often up to 46.2 µM), hits mostly inhibitors; 420,000 tested, 15% active; AID 686978, 2013; note: nearly all actives have a fitted effect of over 55% in size
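Growth of hTDP1-complemented DT40 Tdp1-knockout cells is measured by ATP luminescence after at least 48 hr compound exposure at 37 °C, with DMSO substituting for the 20 nM CPT used in the parallel screen.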
Hits are given with their value; - = inactive; ? = inconclusive; . = not tested or not shown; [ ] = dose if it differs, or a comment. Unless noted, calls come from the whole dose curve; as a rule, active = well fitted curve in the direction sought with a large enough effect; inconclusive = small, poorly fitted or top-dose-only effect, or another doubt; inactive = no such curve, though single readings can be large; an effect the other way counts as inactive or inconclusive.

SMILES | IL-1B inflam inh | HT1080 IDH1KD tx | HT1080NT lethal | DT40 TDP1 CPT | DT40 TDP1 no CPT
S=C(NCCCN1CCOCC1)N1CCN(c2cccc(Cl)c2)CC1 | ? | ? | ? | ? | 18µM
COC(=O)c1ccc(Sc2ccccn2)c([N+](=O)[O-])c1 | - | - | - | - | -
Cc1ccccc1S(=O)(=O)NCc1cccnc1 | - | - | - | - | -
COc1cc2cc(CN(CCN3CCOCC3)C(=O)Nc3ccc(F)cc3)c(=O)[nH]c2cc1OC | - | - | - | - | -
COc1cccc(-c2ccc3ncnc(NCc4ccccc4OC)c3c2)c1 | . | . | . | ? | 15µM
CCC(C)Sc1ccc([C@@H]2[C@H]3C(=O)N(CC)C(=O)[C@H]3[C@]3(C(=O)OC)CCCCN23)cc1 (some centres not stated) | - | - | - | ? | 16µM
CC(C)c1ccc(OCC(O)CN2CCN(c3ccccc3)CC2)cc1 (configuration not stated) | -73.8 | 16.4µM | ? | ? | ?
C[n+]1c2n(c3ccccc31)N=C(c1cc(C(C)(C)C)c(O)c(C(C)(C)C)c1)CS2 | -100 | 7.3µM | 23µM | 4.1µM | 2.6µM
CCOC(=O)C1(CCCc2ccccc2)CCN(C(=O)CCc2cnn(C)c2)CC1 | - | - | - | ? | ?
Cc1ccc(S(=O)(=O)N2CCOCC2)cc1NC(=O)Cn1c(=O)ccn(Cc2ccccc2)c1=O | - | - | - | - | -
COC(=O)CC1Oc2ccc(F)cc2-n2cc(-c3ccc(C)cc3)nc21 (configuration not stated) | . | . | . | 9.2µM | 7.3µM
CCN(CC)c1ccc(/C=N/NC(=O)c2nnn(-c3nonc3N)c2C(C)C)c(O)c1 | - | 1.3µM | ? | 5.8µM | 3.26µM
COc1ccccc1CN1CCCC(n2cc(C(=O)N3CCCCC3)nn2)C1 (configuration not stated) | . | . | . | -[9.04 µM] | -
O=C(NC1CCSC1=O)C1CC(=O)N(c2ccc(F)cc2)C1 (configuration not stated) | - | - | - | - | -
O=C(Nc1cc(C(F)(F)F)ccc1N1CCCCC1)C1=COCCO1 | - | - | - | ? | ?
COc1ccccc1-c1cccc([C@@H]2C[C@H]3[C@H](CON3C)CN2S(=O)(=O)c2ccccc2C)c1 | - | - | - | 15µM | 21µM
COc1ccc(C(=O)NC2CCCc3c2cnn3-c2cccc(C)c2C)o1 (configuration not stated) | - | ? | 21µM | 21µM | 23µM
Cn1c(=O)oc2cc(S(=O)(=O)Nc3ccc(Cl)cc3)ccc21 | - | - | - | - | -
COc1ccc(NC(=O)CCS(=O)(=O)c2nc(-c3ccc4c(c3)OCO4)cc(C(F)(F)F)n2)cc1 | . | . | . | 6.51µM | 7.31µM
COc1cc(N=Nc2ccccc2C(=O)O)ccc1O | - | - | - | - | -
CCOc1ccc2nc(SCC(=O)c3ccc(O)cc3O)sc2c1 | - | - | - | - | ?
COc1ccc(CCN2CC(C(=O)NCc3nc4ccccc4n3C)CCC2=O)cc1 (configuration not stated) | - | - | - | - | -
CCOC(=O)C1=C(c2ccccc2)N=c2sc(=Cc3cc(OC)c(OC)c(OC)c3)c(=O)n2C1c1cccs1 (configuration not stated) | ? | - | - | 8.2µM | 13µM
CCN(CC)C(=O)COc1ccc(-c2nnc(Nc3ccc(OC)c(C(=O)NC)c3)c3ccccc23)cc1 | -79 | - | - | ? | 21µM
C/C(=N\NC(=O)c1ccoc1C)c1ccc(Cl)s1 | ? | - | - | - | -
SMILES | IL-1B inflam inh | HT1080 IDH1KD tx | HT1080NT lethal | DT40 TDP1 CPT | DT40 TDP1 no CPT
O=C(/C=C/c1ccc(F)cc1)NCC1Cc2cccc(-c3ncccn3)c2O1 (configuration not stated) | . | . | . | ? | 18µM
CCn1c(CSc2nnc(-c3ccc4c(c3)OCO4)o2)nc2cc(S(=O)(=O)N(C)C)ccc21 | - | - | - | ? | ?
Nc1nc2c(ncn2[C@H]2C[C@H](O)[C@@H](CO)O2)c(=O)[nH]1 | - | ? | ? | 4.6µM | 2.1µM
CC(C)N1CCC2(CC1)N=C(c1ccc3c(c1)OCO3)CC(c1cc(Cl)ccc1O)N2 (configuration not stated) | -117 | ? | ? | 5.8µM | 5.2µM
COc1ccc(S(=O)(=O)N(C)[C@H]2C[C@H]3c4cc(-c5ccccc5)ccc4CCN3C(=O)[C@H]2[C@H](C)O)cc1 | - | ? | ? | ? | 20.6µM
CCOc1ccc(CNC(=O)CSc2nnc(C)c3c(C)n(-c4ccc(Cl)cc4)nc23)cc1 | . | . | . | ? | -
COc1ccccc1-c1nnc2sc(COc3ccc(Cl)cc3Cl)nn12 | -76.4 | - | - | ? | ?
CC(C)Sc1nc2sc3c(c2c2nnc(SCC(=O)NCc4ccco4)n12)CCCC3 | - | - | - | ? | 18.4µM
O=C(Nc1nnc(C2CC2)s1)c1ccncc1 | - | - | - | - | -
COc1ccc(N2C(=O)N3[C@H](c4cccc(C)c4)[C@@H]4C(=O)N(Cc5ccccc5)C(=O)[C@@H]4[C@]3(Cc3ccccc3)C2=O)cc1 | - | - | - | 12µM | 13µM
COc1cc2c(cc1OC)C(C)=NCC2 | - | - | - | 16µM | -
CC(NC(=O)CC(c1ccccc1)c1cc(Cl)ccc1O)c1ccccc1 (configuration not stated) | ? | ? | - | 15µM | 21µM
CCS(=O)(=O)N1CCN(C(=O)c2cccc3ccccc23)CC1 | - | - | - | - | -
CCOC(=O)c1c(C)n(C)c2ccc(OCC(O)CNCCc3ccccc3)cc12 (configuration not stated) | -60.0 | - | - | ? | ?
Cc1nc2ccc(NC(=O)c3ccccc3)cc2c(=O)n1Cc1ccc(F)cc1 | - | ? | - | ? | 13µM
COc1ccccc1C1CC(c2cccs2)=Nc2ccccc2S1 (configuration not stated) | - | - | - | ? | ?
CC(C)OCCCNC(=O)c1c2c(nc3ccccc13)C(=O)N(C1CCCCC1)C2 | . | . | . | - | -
Cc1ccc(C2=NNC(c3ccc(Cl)cc3)=Nc3ccccc32)o1 | - | - | - | 13µM | 11.6µM
CSc1ccc(CNc2nc3ccccc3n3cnnc23)cc1 | - | - | ? | ? | -
NC(=S)N=Nc1c(O)[nH]c2c(Br)cc(Br)cc12 | - | - | - | ? | 21µM
COc1ccc(S(=O)(=O)N2CCNC(=O)CC2)cc1 | - | - | - | - | -
COc1ccc(OC)c(C2=NS(=O)(=O)N(C)C(C(=O)Nc3ccc(C(C)=O)cc3)=C2)c1 | ? | - | - | 18.4µM | 14.6µM
Cc1ccc(NS(=O)(=O)c2cc(NC(=O)C(C)Oc3ccccc3)ccc2C)c(C)c1 (configuration not stated) | - | ? | - | ? | 23µM
Cc1nc(C(F)(F)F)c(C(=O)N=CN(C)C)s1 | - | - | - | - | -
COc1ccc(S(=O)(=O)N2CCCCCC2)cc1C(=O)N1CCN(c2ccc(F)cc2)CC1 | ? | - | - | ? | 21µM
